Reference: PubChem BioAssay (EPA / NIEHS)
Results filed as inconclusive are left out. Some compounds were tested as several samples or in several runs, with calls that do not always agree. Activity calls are given as the source filed them. The calls were made as follows, unless noted: active = hit-call score of the fitted dose curve at least 0.9, where 1 is the maximum; inactive = score below 0.9.

Key:
[1] = molecular target: Oxysterols receptor LXR-beta (Homo sapiens) (UniProt P55055); assay: ATG_LXRb_TRANS: Attagene TRANS-FACTORIAL HepG2 Assay for human Liver X Receptor beta (LXRb) (AID 2282981; active = hit-call score of the fitted dose curve at least 0.9, where 1 is the maximum); conditions: HepG2 Attagene TRANS GAL4-LXRb reporter, mRNA
Chain of Oxysterols receptor LXR-beta (Homo sapiens) (P55055 whole entry, looked up, the tested form may be a part): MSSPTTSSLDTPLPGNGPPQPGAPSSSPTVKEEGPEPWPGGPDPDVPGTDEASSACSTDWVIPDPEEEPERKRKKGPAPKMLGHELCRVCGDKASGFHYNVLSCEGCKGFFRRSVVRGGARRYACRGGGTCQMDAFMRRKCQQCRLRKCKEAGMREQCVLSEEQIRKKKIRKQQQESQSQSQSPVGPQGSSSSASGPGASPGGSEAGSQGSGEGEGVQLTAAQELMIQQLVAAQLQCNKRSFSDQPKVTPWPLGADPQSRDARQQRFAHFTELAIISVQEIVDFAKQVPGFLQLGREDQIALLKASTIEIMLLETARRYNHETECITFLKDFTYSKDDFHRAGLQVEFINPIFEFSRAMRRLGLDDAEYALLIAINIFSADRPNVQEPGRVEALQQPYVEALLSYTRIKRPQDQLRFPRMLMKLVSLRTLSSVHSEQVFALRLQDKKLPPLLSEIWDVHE
Method in brief: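 Transient transfection HepG2 (multiplexed RTUs, GAL4-UAS); NR-Gal4 chimera; 24 h exposure; RNA → RT-PCR → 6-FAM primer extension → HpaI → CE; increase vs DMSO.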

[2] = molecular target: Hepatocyte nuclear factor 4-alpha (Homo sapiens) (UniProt P41235); assay: ATG_HNF4a_TRANS: Attagene TRANS-FACTORIAL HepG2 Assay for human Hepatocyte Nuclear Factor 4 alpha (HNF4a) (AID 2282982; active = hit-call score of the fitted dose curve at least 0.9, where 1 is the maximum); conditions: HepG2 HNF4a transactivation reporter, mRNA readout
Chain of Hepatocyte nuclear factor 4-alpha (Homo sapiens) (P41235 whole entry, looked up, the tested form may be a part): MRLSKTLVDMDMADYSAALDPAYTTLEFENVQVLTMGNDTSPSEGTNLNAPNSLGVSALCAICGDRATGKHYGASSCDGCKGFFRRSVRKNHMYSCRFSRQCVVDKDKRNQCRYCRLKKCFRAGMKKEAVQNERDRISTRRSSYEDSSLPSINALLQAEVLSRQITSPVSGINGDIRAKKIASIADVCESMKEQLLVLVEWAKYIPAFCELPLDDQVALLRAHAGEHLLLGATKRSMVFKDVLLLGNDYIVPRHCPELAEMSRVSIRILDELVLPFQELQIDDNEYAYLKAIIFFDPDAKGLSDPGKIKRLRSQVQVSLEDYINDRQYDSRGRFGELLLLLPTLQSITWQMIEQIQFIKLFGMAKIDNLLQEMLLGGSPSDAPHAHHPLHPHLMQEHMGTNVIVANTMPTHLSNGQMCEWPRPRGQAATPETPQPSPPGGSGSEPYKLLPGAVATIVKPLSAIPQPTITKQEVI
Method in brief: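 Readout is fluorescent reporter-transcript fragments resolved by capillary electrophoresis after RT-PCR from HepG2 cells dosed for 24 h. Cells carried transfected GAL4-UAS reporter constructs measuring exogenous NR-GAL4 chimera activity; DMSO served as baseline.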

[3] = ATG_M_06_TRANS: Attagene TRANS-FACTORIAL HepG2 Assay for M06 Transcription Factor (Internal Marker) (AID 2282983; active = hit-call score of the fitted dose curve at least 0.9, where 1 is the maximum); conditions: HepG2 Attagene TRANS M06 internal marker reporter
Method in brief: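 Measured by capillary electrophoresis of fluorescently labelled RT-PCR products, this endpoint reflects reporter mRNA in HepG2 cells harbouring exogenous NR-GAL4 reporter constructs after 24 h exposure, with DMSO as baseline.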

[4] = molecular target: Nuclear receptor subfamily 4 group A member 2 (Homo sapiens) (UniProt P43354); assay: ATG_NURR1_TRANS: Attagene TRANS-FACTORIAL HepG2 Assay for human Nuclear Receptor Related Protein 1 (NURR1) (AID 2282985; active = hit-call score of the fitted dose curve at least 0.9, where 1 is the maximum); conditions: HepG2 Attagene TRANS reporter, mRNA readout
Chain of Nuclear receptor subfamily 4 group A member 2 (Homo sapiens) (P43354 whole entry, looked up, the tested form may be a part): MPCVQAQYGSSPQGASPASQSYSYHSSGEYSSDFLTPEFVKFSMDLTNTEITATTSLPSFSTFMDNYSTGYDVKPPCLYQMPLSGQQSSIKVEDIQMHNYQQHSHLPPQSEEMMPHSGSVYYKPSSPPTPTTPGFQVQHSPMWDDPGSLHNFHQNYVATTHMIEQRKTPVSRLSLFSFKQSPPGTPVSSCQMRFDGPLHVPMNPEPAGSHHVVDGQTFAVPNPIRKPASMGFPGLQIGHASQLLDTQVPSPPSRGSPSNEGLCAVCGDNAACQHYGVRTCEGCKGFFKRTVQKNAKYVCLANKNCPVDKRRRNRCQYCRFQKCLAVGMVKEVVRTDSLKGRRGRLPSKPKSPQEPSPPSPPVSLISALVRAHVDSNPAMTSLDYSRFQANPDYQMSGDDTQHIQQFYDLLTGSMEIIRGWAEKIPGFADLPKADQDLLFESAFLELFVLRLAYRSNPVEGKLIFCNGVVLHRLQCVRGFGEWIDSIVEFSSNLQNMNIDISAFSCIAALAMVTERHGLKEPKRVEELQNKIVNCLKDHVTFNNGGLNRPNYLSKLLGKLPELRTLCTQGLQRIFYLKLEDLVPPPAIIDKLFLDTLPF
Method in brief: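 Transient transfection of HepG2, human liver cells, with multiple GAL4-UAS reporter transcription units. Cells dosed 24 h, RNA isolated, reverse-transcribed, PCR-amplified, FAM-labelled, HpaI-digested, sized by capillary electrophoresis. DMSO served as negative control.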

[5] = molecular target: Transcriptional activator Myb (Homo sapiens) (UniProt P10242); assay: ATG_Myb_CIS: Attagene CIS-FACTORIAL HepG2 Assay for human Myeloblastosis (Myb) Proto-Oncogene Transcription Factor (AID 2282986); conditions: HepG2 Attagene CIS-FACTORIAL Myb reporter transcription; actives raise or lower the signal
Chain of Transcriptional activator Myb (Homo sapiens) (P10242 whole entry, looked up): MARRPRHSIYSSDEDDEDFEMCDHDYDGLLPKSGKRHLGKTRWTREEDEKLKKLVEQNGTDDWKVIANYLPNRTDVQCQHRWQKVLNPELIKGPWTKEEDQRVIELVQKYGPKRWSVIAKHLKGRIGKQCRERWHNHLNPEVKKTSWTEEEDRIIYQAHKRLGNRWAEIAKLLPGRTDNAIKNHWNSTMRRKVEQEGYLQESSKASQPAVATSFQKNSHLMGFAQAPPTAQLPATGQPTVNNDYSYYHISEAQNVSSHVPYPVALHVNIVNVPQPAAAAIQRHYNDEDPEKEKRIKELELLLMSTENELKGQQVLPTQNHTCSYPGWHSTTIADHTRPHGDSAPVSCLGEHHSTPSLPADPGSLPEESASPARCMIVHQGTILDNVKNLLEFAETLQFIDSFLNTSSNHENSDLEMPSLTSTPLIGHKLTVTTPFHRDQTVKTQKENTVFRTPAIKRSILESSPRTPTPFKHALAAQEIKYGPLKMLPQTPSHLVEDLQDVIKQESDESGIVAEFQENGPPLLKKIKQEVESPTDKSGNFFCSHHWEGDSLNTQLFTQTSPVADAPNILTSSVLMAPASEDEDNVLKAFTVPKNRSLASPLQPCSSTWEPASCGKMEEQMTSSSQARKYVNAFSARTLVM
Method in brief: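 HepG2, transient MRTU transfection (cis-element promoters, endogenous TF activity), 24 h compound exposure. Readout: reporter mRNA via RT-PCR, 6-FAM labeling, HpaI digest, capillary electrophoresis. Gain/loss fit vs DMSO.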

[6] = molecular target: Nuclear respiratory factor 1 (Homo sapiens) (UniProt Q16656); assay: ATG_NRF1_CIS: Attagene CIS-FACTORIAL HepG2 Assay for human Nuclear Respiratory Factor 1 (NRF1) Orphan Gene (AID 2282987); conditions: HepG2 NRF1 cis-element reporter, Attagene multiplex; actives raise or lower the signal
Chain of Nuclear respiratory factor 1 (Homo sapiens) (Q16656 whole entry, looked up): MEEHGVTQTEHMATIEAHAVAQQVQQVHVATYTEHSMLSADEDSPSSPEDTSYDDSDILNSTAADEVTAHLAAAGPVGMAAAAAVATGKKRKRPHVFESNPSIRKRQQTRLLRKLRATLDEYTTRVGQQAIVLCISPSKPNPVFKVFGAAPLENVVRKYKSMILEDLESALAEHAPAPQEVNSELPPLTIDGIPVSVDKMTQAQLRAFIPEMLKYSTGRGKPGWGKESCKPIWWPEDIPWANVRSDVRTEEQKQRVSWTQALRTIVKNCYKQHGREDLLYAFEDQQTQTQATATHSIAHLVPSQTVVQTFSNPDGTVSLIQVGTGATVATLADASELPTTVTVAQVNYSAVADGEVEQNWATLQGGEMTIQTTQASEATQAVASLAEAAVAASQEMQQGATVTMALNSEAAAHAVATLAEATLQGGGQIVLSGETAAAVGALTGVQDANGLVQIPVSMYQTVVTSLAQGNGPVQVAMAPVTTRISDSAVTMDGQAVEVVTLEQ
Method in brief: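 Endogenous NRF1-driven reporter transcription measured in transiently transfected human HepG2 liver cells. Readout: reporter mRNA by RT-PCR and capillary electrophoresis with fluorescence detection, 24 h post-dosing. Gain or loss of signal fitted relative to DMSO baseline.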

[7] = ATG_NFI_CIS: Attagene CIS-FACTORIAL HepG2 Assay for human Nuclear Factor I (NFI) (AID 2282989); conditions: HepG2 cis-regulatory reporter, NFI response element transcription; actives raise or lower the signal
Method in brief: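 Endogenous TF activity in HepG2 cells transiently transfected with cis-element-driven multiplexed reporter units, read 24 h after dosing. Reporter mRNA quantified by RT-PCR, 6-FAM labelling, HpaI digestion and capillary electrophoresis; bidirectional fit versus DMSO.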

[8] = molecular target: Myc proto-oncogene protein (Homo sapiens) (UniProt P01106); assay: ATG_Myc_CIS: Attagene CIS-FACTORIAL HepG2 Assay for human Myelocytomatosis (Myc) Proto-Oncogene Transcription Factor (AID 2282990); conditions: HepG2, Attagene cis-reporter transcription factor activity; actives raise or lower the signal
Chain of Myc proto-oncogene protein (Homo sapiens) (P01106 whole entry, looked up): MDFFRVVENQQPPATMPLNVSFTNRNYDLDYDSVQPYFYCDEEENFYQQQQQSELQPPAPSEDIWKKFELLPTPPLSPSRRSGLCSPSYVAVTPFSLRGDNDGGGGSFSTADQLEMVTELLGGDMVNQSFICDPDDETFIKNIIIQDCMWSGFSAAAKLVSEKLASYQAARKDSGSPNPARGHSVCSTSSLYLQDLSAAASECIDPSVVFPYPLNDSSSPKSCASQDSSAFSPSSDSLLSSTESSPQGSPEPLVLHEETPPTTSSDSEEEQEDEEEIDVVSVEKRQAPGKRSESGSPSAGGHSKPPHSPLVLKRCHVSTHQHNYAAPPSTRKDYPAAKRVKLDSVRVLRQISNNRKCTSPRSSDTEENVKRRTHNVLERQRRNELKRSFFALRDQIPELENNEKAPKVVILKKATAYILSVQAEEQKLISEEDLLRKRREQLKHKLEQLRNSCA
Method in brief: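 HepG2, transient MRTU transfection (cis promoters, endogenous TFs); 24 h dosing; TriZol RNA → oligo(dT) RT → PCR → 6-FAM primer extension → HpaI cut → CE. Bidirectional fit vs DMSO.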

[9] = ATG_NRF2_ARE_CIS: Attagene CIS-FACTORIAL HepG2 Assay for human Nuclear Factor Erythroid 2 Related Factor 2 (NFR2) response to Antioxidant Response Elements (ARE) (AID 2282992); conditions: HepG2 Attagene ARE/NRF2 reporter, transcription factor activity; actives raise or lower the signal
Method in brief: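 Multiplexed reporter mRNA profiling in HepG2 after a 24 h chemical exposure. Curves fitted in both directions relative to DMSO negative control.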

[10] = ATG_Oct_MLP_CIS: Attagene CIS-FACTORIAL HepG2 Assay for human Octamer-Binding Transcription Factor (Oct) (AID 2282993); conditions: HepG2 Attagene cis-factorial Oct reporter, mRNA; actives raise or lower the signal
Method in brief: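 HepG2 cells transiently transfected with cis-element-driven reporter transcription units (endogenous TF activity); 24 h compound exposure. Reporter mRNA quantified by RT-PCR, 6-FAM labelling, HpaI digestion and capillary electrophoresis; bidirectional fit versus DMSO baseline.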

[11] = ATG_M_32_TRANS: Attagene TRANS-FACTORIAL HepG2 Assay for M32 Transcription Factor (Internal Marker) (AID 2282984; active = hit-call score of the fitted dose curve at least 0.9, where 1 is the maximum;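 also: transcript level of a background control reporter unit measured by RT-PCR and capillary electrophoresis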); conditions: HepG2 Attagene TRANS M32 internal marker reporter
Method in brief: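 Measures reporter mRNA induction in human HepG2 liver cells after 24 h chemical treatment. Transcripts from transiently transfected GAL4-UAS reporter units are amplified, fluorescently labelled and sized by capillary electrophoresis; gain of signal relative to DMSO.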

[12] = ATG_NF_kB_CIS: Attagene CIS-FACTORIAL HepG2 Assay for human Nuclear Factor Kappa B (NF-kB) (AID 2282991); conditions: HepG2 Attagene cis-factorial NF-kB reporter mRNA; actives raise or lower the signal
Method in brief: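 Read-out: reporter transcript levels quantified by RT-PCR plus capillary electrophoresis of 6-FAM-labelled, HpaI-cut fragments. Transfected HepG2 cells, 24 h compound exposure, endogenous NF-kB-driven cis element; gain or loss scored versus DMSO.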

[13] = molecular target: Cellular tumor antigen p53 (Homo sapiens) (UniProt P04637); assay: ATG_p53_CIS: Attagene CIS-FACTORIAL HepG2 Assay for human p53 Transcription Factor (AID 2282994); conditions: HepG2 p53 cis-element reporter, Attagene mRNA; actives raise or lower the signal
Chain of Cellular tumor antigen p53 (Homo sapiens) (P04637 whole entry, looked up): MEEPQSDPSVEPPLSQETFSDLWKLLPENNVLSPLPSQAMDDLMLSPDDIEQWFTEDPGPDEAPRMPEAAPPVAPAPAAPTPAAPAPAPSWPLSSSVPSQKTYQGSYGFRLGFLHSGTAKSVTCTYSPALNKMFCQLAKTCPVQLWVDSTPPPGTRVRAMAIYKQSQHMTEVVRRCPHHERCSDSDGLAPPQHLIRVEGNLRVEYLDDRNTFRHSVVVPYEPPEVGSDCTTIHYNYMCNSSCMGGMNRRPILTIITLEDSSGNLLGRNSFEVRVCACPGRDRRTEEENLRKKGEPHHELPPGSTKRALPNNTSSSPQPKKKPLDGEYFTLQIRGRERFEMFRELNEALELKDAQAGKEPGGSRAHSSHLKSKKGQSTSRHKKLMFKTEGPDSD
Method in brief: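 Multiplexed reporter mRNA assay in human HepG2 liver cells; cis-regulated units report endogenous factor activity. Values come from bidirectional curve fitting against DMSO negative control after 24 h treatment.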

[14] = BSK_3C_uPAR: BioMAP Diversity Plus: 3C Assay for Urokinase-type plasminogen activator receptor (uPAR) Biomarker Activity (AID 2282998); conditions: BioMAP 3C HUVEC, uPAR biomarker ELISA; actives raise or lower the signal
Method in brief: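 Primary human umbilical vein endothelial cells, 3C system; surface uPAR measured by ELISA 24 h after dosing. Cytotoxicity via SRB total protein in parallel cultures; bidirectional fit against DMSO.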

[15] = BSK_3C_VCAM1: BioMAP Diversity Plus: 3C Assay for Vascular cell adhesion molecule 1 (VCAM1) Biomarker Activity (AID 2282999); conditions: BioMAP 3C HUVEC, VCAM1 ELISA, cytokine-stimulated; actives raise or lower the signal
Method in brief: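 Endothelial cells from human umbilical vein are treated with test chemical. At 24 h, VCAM-1 is measured by ELISA, and responses in either direction are fitted relative to DMSO.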

Measured: AC50

C1CCCNCC1
not listed: [11] | [12] | [13] | [14] | [15]
inactive: all other assays above

CCOC(=O)CCCCCCCCC(=O)OCC
not listed: [4]
inactive: all other assays above

CC(C)COC(=O)c1ccccc1
not listed: [4] | [5] | [11] | [14] | [15]
inactive: all other assays above

CCCCCc1cccc(=O)o1
active: [9] 41.5 µM
not listed: [2] | [3] | [4] | [14] | [15]
inactive: all other assays above

CC(=O)CCC=C(C)CCC=C(C)C
active: [9] 53 µM | [15] 30.9 µM
not listed: [1]
inactive: all other assays above

COc1cc(OC)c2ccc(=O)oc2c1
not listed: [1] | [13] | [14] | [15]
inactive: all other assays above

C=CCCCCCCCCC(=O)OCC
inactive: [11] | [4] | [5] | [6] | [7] | [8] | [10] | [13]
active: [9] 61.7 µM

O=S(=O)(O)C(F)(F)C(F)(F)OC(F)(F)C(F)(F)F
inactive: [14] | [15]

CCOC(=O)COC(=O)c1ccccc1C(=O)OCC
inactive: [2] | [5] | [6] | [7] | [8] | [9] | [10] | [13]

OCC(F)(OC(F)(F)C(F)(OC(F)(F)C(F)(F)C(F)(F)F)C(F)(F)F)C(F)(F)F (stereo not given)
active: [15] 3.72 µM
inactive: [14] | [15]

CCCCCCCCCC(=O)OCC
active: [14] 29.1 µM | [15] 32.5 µM
not listed: [1] | [2] | [11] | [12]
inactive: all other assays above

CC(C)C(=O)c1ccccc1
not listed: [1] | [3] | [4] | [14] | [15]
inactive: all other assays above

CCCCCCCC1CCCC1=O (stereo not given)
active: [14] 34.5 µM | [15] 35.8 µM
not listed: [1] | [2] | [3] | [11] | [12]
inactive: all other assays above

CCCCC/C=C\C=C\C(=O)OCC
active: [5] 103 µM | [6] 50.4 µM | [7] 40 µM | [13] 156 µM
inactive: [11] | [8] | [9] | [10]

CC(C)Cc1ccccc1
not listed: [1] | [2] | [4] | [14] | [15]
inactive: all other assays above
